Where “and” joins values, the source holds several entries; their conditions need not be identical. Identical values can stand only once. In all, about 5,500 compounds went through this assay and about 2,000 (36%) were called active. Not shown: some 18% with an inconclusive outcome. No stated cut-off is given here; in the data, active means normalized growth mostly below about 0.91 (no sharp cut-off); inconclusive means no clear call, values can overlap the other calls; inactive means mostly above about 0.92. The list shows a part of the results.
Assay: chemical genetic growth profiling, strain panel (AID 1159580);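 further: tested at 20 µM; growth read once vehicle control cultures reached saturation at 30 °C; 1 = growth at the plate median or of vehicle wells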
Details: S. cerevisiae deletion strains, growth OD

Measured: normalized growth

CCC(CCC(C)[C@H]1CCC2C3CC=C4C[C@@H](O)CC[C@]4(C)C3CC[C@@]21C)C(C)C (stereo partly drawn)
inactive: locus YAL013W, strain DEP1, stronger effect = lower value 0.998 | locus YAL021C, strain ccr4, stronger effect = lower value 1.01 | locus YAL026C, strain drs2, stronger effect = lower value 1.01 | locus YAL030W, strain snc1, stronger effect = lower value 1.01 | locus YBL061C, strain skt5, stronger effect = lower value 1.02 | locus YBR009C, strain hhf1, stronger effect = lower value 1.02 | locus YBR021W, strain FUR4, stronger effect = lower value 1.02 | locus YBR023C, strain chs3, stronger effect = lower value 1.01 | locus YBR171W, strain sec66, stronger effect = lower value 1.04 | locus YBR229C, strain ROT2, stronger effect = lower value 0.988 | locus YBR231C, strain swc5, stronger effect = lower value 1.01 | locus YBR279W, strain paf1, stronger effect = lower value 1.01 | locus YCL011C, strain gbp2, stronger effect = lower value 1.02 | locus YCL016C, strain dcc1, stronger effect = lower value 1.02 | locus YCL029C, strain bik1, stronger effect = lower value 0.999 | locus YCL061C, strain MRC1, stronger effect = lower value 1.02 | locus YCL069W, strain vba3, stronger effect = lower value 1.02 | locus YCR088W, strain abp1, stronger effect = lower value 1.02 | locus YDL005C, strain med2, stronger effect = lower value 1.02 | locus YDL035C, strain GPR1, stronger effect = lower value 1.05 | locus YDL040C, strain nat1, stronger effect = lower value 1.02 | locus YDL074C, strain BRE1, stronger effect = lower value 1.05 | locus YDL101C, strain DUN1, stronger effect = lower value 0.973 | locus YDL134C, strain PPH21, stronger effect = lower value 0.97 | locus YDL185W, strain tfp1, stronger effect = lower value 0.976 | locus YDL192W, strain arf1, stronger effect = lower value 1.02 | locus YDR001C, strain nth1, stronger effect = lower value 1.01 | locus YDR069C, strain doa4, stronger effect = lower value 1.03 | locus YDR101C, strain arx1, stronger effect = lower value 1.03 | locus YDR137W, strain rgp1, stronger effect = lower value 1.01 | locus YDR150W, strain NUM1, stronger effect = lower value 0.997 | locus YDR159W, strain sac3, stronger effect = lower value 1.04 | locus YDR162C, strain NBP2, stronger effect = lower value 0.994 | locus YDR195W, strain ref2 1.03 | locus YDR297W, strain sur2, stronger effect = lower value 1.03 | locus YDR318W, strain mcm21, stronger effect = lower value 0.986 | locus YDR334W, strain swr1, stronger effect = lower value 1.03 | locus YDR335W, strain msn5, stronger effect = lower value 1.01 | locus YDR388W, stronger effect = lower value 0.975 | locus YDR392W, strain spt3, stronger effect = lower value 1.02 | locus YDR502C, strain sam2, stronger effect = lower value 0.973 | locus YEL003W, strain gim4, stronger effect = lower value 1.01 | locus YEL037C, strain rad23, stronger effect = lower value 1.02 | locus YEL061C, strain CIN8 (second series), stronger effect = lower value 1.02 | locus YER015W, strain faa2, stronger effect = lower value 1.01 | locus YER016W, strain bim1, stronger effect = lower value 1.02 | locus YER110C, stronger effect = lower value 0.979 | locus YER111C, strain swi4, stronger effect = lower value 1.02 | locus YER155C, strain BEM2 (second series), stronger effect = lower value 1.04 | locus YER155C, strain BEM2, stronger effect = lower value 0.982 | locus YER167W, strain BCK2, stronger effect = lower value 1.01 | locus YFR010W, strain ubp6, stronger effect = lower value 1.02 | locus YGL078C, strain dbp3, stronger effect = lower value 0.983 | locus YGL086W, strain mad1, stronger effect = lower value 0.989 | locus YGL167C, strain pmr1, stronger effect = lower value 1.03 | locus YGL173C, strain kem1, stronger effect = lower value 1.02 | locus YGL227W, strain vid30, stronger effect = lower value 1.02 | locus YGL240W, strain doc1, stronger effect = lower value 1.03 | locus YGL248W, strain PDE1, stronger effect = lower value 0.978 | locus YGL253W, strain hxk2, stronger effect = lower value 1.02 | locus YGR135W, strain pre9, stronger effect = lower value 0.958 | locus YGR252W, strain gcn5, stronger effect = lower value 0.929 | locus YHR013C, strain ard1, stronger effect = lower value 1.04 | locus YHR027C, strain rpn1, stronger effect = lower value 1.01 | locus YHR030C, strain SLT2, stronger effect = lower value 0.996 | locus YHR079C, strain IRE1 (second series), stronger effect = lower value 0.987 | locus YHR079C, strain IRE1, stronger effect = lower value 0.984 | locus YHR094C, strain hxt1, stronger effect = lower value 0.984 | locus YHR129C, strain ARP1, stronger effect = lower value 0.994 | locus YHR142W, strain chs7, stronger effect = lower value 1.02 | locus YHR200W, strain rpn10, stronger effect = lower value 0.961 | locus YIL066C, strain RNR3, stronger effect = lower value 1.01 | locus YIL073C, strain SPO22, stronger effect = lower value 1.02 | locus YIL125W, strain kgd1, stronger effect = lower value 0.993 | locus YIR030C, strain dcg1, stronger effect = lower value 0.986 | locus YJL092W, strain hpr5, stronger effect = lower value 1.02 | locus YJL095W, strain BCK1 (second series), stronger effect = lower value 1.01 | locus YJL095W, strain BCK1, stronger effect = lower value 0.972 and 0.979 | locus YJL115W, strain asf1, stronger effect = lower value 1 | locus YJL129C, strain trk1, stronger effect = lower value 1.03 | locus YJL134W, strain LCB3, stronger effect = lower value 0.991 | locus YJL154C, strain vps35, stronger effect = lower value 1.02 | locus YJL164C, strain tpk1, stronger effect = lower value 1.01 | locus YJL166W, strain qcr8, stronger effect = lower value 1.02 | locus YJL168C, strain set2, stronger effect = lower value 0.988 | locus YJL187C, strain SWE1 (second series), stronger effect = lower value 0.977 | locus YJL187C, strain SWE1, stronger effect = lower value 1.01 | locus YJR043C, strain POL32, stronger effect = lower value 1.06 | locus YJR066W, strain TOR1, stronger effect = lower value 0.915 | locus YKL009W, strain mrt4, stronger effect = lower value 1.01 | locus YKL068W, stronger effect = lower value 0.981 | locus YKL085W, strain MDH1 (second series), stronger effect = lower value 0.998 | locus YKL085W, strain MDH1, stronger effect = lower value 0.998 | locus YKL160W, strain elf1, stronger effect = lower value 1.01 | locus YKR001C, strain vps1, stronger effect = lower value 1 | locus YKR026C, strain gcn3, stronger effect = lower value 1.02 | locus YKR091W, strain srl3, stronger effect = lower value 1.01 | locus YLL001W, strain dnm1, stronger effect = lower value 1.01 | locus YLL026W, stronger effect = lower value 1.02 | locus YLL041C, strain sdh2, stronger effect = lower value 1.01 | locus YLR027C, strain aat2, stronger effect = lower value 1.02 | locus YLR039C, strain RIC1, stronger effect = lower value 1.04 | locus YLR058C, strain SHM2, stronger effect = lower value 0.998 | locus YLR102C, strain apc9, stronger effect = lower value 0.976 | locus YLR113W, strain HOG1, stronger effect = lower value 0.97 | locus YLR221C, strain rsa3, stronger effect = lower value 1.01 | locus YLR258W, strain gsy2, stronger effect = lower value 1 | locus YLR262C, strain YPT6 (second series), stronger effect = lower value 1.03 | locus YLR262C, strain YPT6, stronger effect = lower value 1.05 | locus YLR268W, strain sec22, stronger effect = lower value 1.01 | locus YLR320W, strain mms22, stronger effect = lower value 1.03 | locus YLR342W, strain FKS1 (second series), stronger effect = lower value 1.08 | locus YLR342W, strain FKS1, stronger effect = lower value 1.03 | locus YLR357W, strain rsc2, stronger effect = lower value 1 | locus YLR370C, strain arc18, stronger effect = lower value 1.01 | locus YLR371W, strain rom2, stronger effect = lower value 1 | locus YLR384C, strain iki3, stronger effect = lower value 1.02 | locus YLR418C, strain cdc73, stronger effect = lower value 0.964 | locus YML016C, strain PPZ1, stronger effect = lower value 1 | locus YML032C, strain rad52, stronger effect = lower value 1.01 | locus YML120C, strain ndi1, stronger effect = lower value 1.01 | locus YML124C, strain tub3, stronger effect = lower value 0.986 | locus YMR058W, strain fet3, stronger effect = lower value 1.02 | locus YMR078C, strain ctf18, stronger effect = lower value 0.971 | locus YMR125W, strain sto1, stronger effect = lower value 1.01 | locus YMR129W, stronger effect = lower value 1.01 | locus YMR205C, strain PFK2, stronger effect = lower value 1.03 | locus YMR223W, strain ubp8, stronger effect = lower value 0.987 | locus YMR231W, strain pep5, stronger effect = lower value 0.997 | locus YMR307W, strain GAS1, stronger effect = lower value 0.996 | locus YNL067W, strain RPL9B, stronger effect = lower value 0.988 | locus YNL071W, strain lat1, stronger effect = lower value 1.01 | locus YNL128W, strain TEP1, stronger effect = lower value 1.01 | locus YNL153C, strain GIM3, stronger effect = lower value 0.986 | locus YNL183C, strain NPR1, stronger effect = lower value 0.905 | locus YNL209W, strain ssb2, stronger effect = lower value 1.01 | locus YNL233W, strain BNI4, stronger effect = lower value 0.968 | locus YNL248C, strain rpa49, stronger effect = lower value 1.01 | locus YNL250W, strain rad50, stronger effect = lower value 0.961 | locus YNL271C, strain bni1, stronger effect = lower value 0.974 | locus YNL298W, strain CLA4, stronger effect = lower value 0.993 | locus YNL307C, strain MCK1, stronger effect = lower value 0.978 | locus YNL322C, strain KRE1 (second series), stronger effect = lower value 1.01 | locus YNR049C, strain mso1, stronger effect = lower value 1.01 | locus YNR052C, strain pop2, stronger effect = lower value 0.973 | locus YOL006C, strain TOP1, stronger effect = lower value 1.1 | locus YOL012C, strain htz1 0.713 | locus YOL147C, strain pex11, stronger effect = lower value 0.989 | locus YOR001W, strain rrp6, stronger effect = lower value 1.03 | locus YOR061W, strain CKA2, stronger effect = lower value 1.02 | locus YOR069W, strain VPS5, stronger effect = lower value 0.99 | locus YOR070C, strain gyp1, stronger effect = lower value 1.05 | locus YOR080W, strain dia2, stronger effect = lower value 1.02 | locus YOR083W, strain WHI5, stronger effect = lower value 1.02 | locus YOR106W, strain vam3, stronger effect = lower value 1.02 | locus YOR136W, strain idh2, stronger effect = lower value 0.971 | locus YOR144C, strain elg1, stronger effect = lower value 0.988 | locus YOR184W, strain ser1, stronger effect = lower value 1.05 | locus YOR231W, strain MKK1, stronger effect = lower value 0.991 | locus YOR265W, strain rbl2, stronger effect = lower value 1.02 | locus YOR270C, strain vph1, stronger effect = lower value 1.03 | locus YOR290C, strain snf2, stronger effect = lower value 1.02 | locus YOR316C, strain cot1, stronger effect = lower value 0.978 | locus YPL051W, strain arl3, stronger effect = lower value 1.04 | locus YPL078C, strain atp4, stronger effect = lower value 1.01 | locus YPL106C, strain sse1, stronger effect = lower value 1.01 | locus YPL240C, strain hsp82, stronger effect = lower value 1.01 | locus YPL256C, strain CLN2, stronger effect = lower value 0.989 | locus YPR119W, strain clb2, stronger effect = lower value 0.97 | locus YPR141C, strain kar3, stronger effect = lower value 0.972 | locus YPR163C, strain tif3, stronger effect = lower value 0.979 | locus YPR167C, strain met16, stronger effect = lower value 0.97 | strain wtn01, stronger effect = lower value 1.01

— PubChem BioAssay AID1159580 (chemical genetic matrix, 2015)
